The values below come from the supplement of paper PMC4962491.

± gives the standard deviation of the averaged measurements. The full ranking holds about 1,600 compounds; the median of “mitochondrial oxygen consumption rate normalised to cell number, Z score over the library” is about 0.065, and the lowest 2% start at about -2.2. This excerpt belongs to a sample that is enriched for the lowest values.

In the assay the test system is FaDu. Kind of assay: mitochondrial oxygen consumption rate normalised to cell number, Z score over the library; higher = higher oxygen consumption (negative = OCR reduction). The conditions noted are these: treatment time 24 h; assay medium: 5 mM galactose, 5 mM pyruvate, 4 mM glutamine; 10 µM. The protocol:
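Primary screen: FaDu cells were incubated 24 h with Pharmakon 1600 / TDI oncology set compounds at 2 or 10 uM. Mitochondrial-specific OCR (basal minus 2 uM antimycin A) was measured on a Seahorse XF96 in assay medium with 5 mM galactose, 5 mM pyruvate and 4 mM glutamine, then corrected for Hoechst cell number and expressed as a Z score […]. Compounds that cut cell number by >66% were excluded. Two repeats.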
`S=C=NCc1ccccc1`: the “mitochondrial oxygen consumption rate normalised” value is -4.7 ± 0.66.

Regarding `CN1CCN(C(=O)O[C@H]2c3nccnc3C(=O)N2c2ccc(Cl)cn2)CC1`, the “mitochondrial oxygen consumption rate normalised” value is -0.823 ± 0.029. As for `CN(C)C(=S)SSC(=S)N(C)C`, the figure is 0.578 ± 0.018; as for `CC(=O)Oc1ccc(Cl)c2cccnc12`, -3.19 ± 0.57. In the case of `CCNC1(c2cccs2)CCCCC1=O` (stereo unspecified) it was -0.924 ± 0.92. Take `CNC(C)C(O)c1ccccc1` (stereo unspecified): the “mitochondrial oxygen consumption rate normalised” value is 0.176 ± 0.34. In the case of `CN(C)C(=O)Oc1cccc([N+](C)(C)C)c1` it was 0.321 ± 1.4. As for `C1CCc2nnnn2CC1`, the figure is -0.625 ± 0.34; as for `O=c1[nH]c(=O)n(Cl)c(=O)n1Cl`, 0.623 ± 1.2.

Regarding `O=c1[nH]c2ccccc2n1C1CCN(CCCC(c2ccc(F)cc2)c2ccc(F)cc2)CC1`, the “mitochondrial oxygen consumption rate normalised” value is -2.35 ± 0.37. As for `O=c1[nH]c2ccccc2n1CCCN1CCC(n2c(=O)[nH]c3cc(Cl)ccc32)CC1`, the figure is -0.0948 ± 0.24; as for `Nc1ccc([As](=O)(O)O)cc1`, 0.928 ± 0.83. Regarding `N.N.[Cl][Pt][Cl]`, the “mitochondrial oxygen consumption rate normalised” value turned out to be 0.355 ± 0.5. With `N.N.[Cl][Pt][Cl]` [Cisplatin], the “mitochondrial oxygen consumption rate normalised” value was -0.167 ± 0.0067.

In the case of `COc1cc([C@@H]2c3cc4c(cc3[C@H](O)[C@H]3COC(=O)[C@H]23)OCO4)cc(OC)c1OC`, the “mitochondrial oxygen consumption rate normalised” value is -0.645 ± 0.1. Take `CCC1(CC)C(=O)C=CNC1=O`: the “mitochondrial oxygen consumption rate normalised” value stood at 0.538 ± 1.2.

`CC[C@H]1CN2CCc3cc(OC)c(OC)cc3[C@@H]2C[C@@H]1C[C@H]1NCCc2cc(OC)c(OC)cc21`: the “mitochondrial oxygen consumption rate normalised” value is -5.13 ± 0.2. In the case of `CCOC(=O)NC(=S)Nc1ccccc1NC(=S)NC(=O)OCC` it was -0.249 ± 0.0062.

On to `NCc1cccnc1`, for which the “mitochondrial oxygen consumption rate normalised” value is 0.0684 ± 1.5.

Consider `CC(=O)NC1CCSC1=O` (stereo unspecified), for which the “mitochondrial oxygen consumption rate normalised” value came to 0.219 ± 0.66.

`COC(C)(C)CCC[C@H](C)C/C=C/C(C)=C/C(=O)OC(C)C`: the “mitochondrial oxygen consumption rate normalised” value was 0.396 ± 0.11.
